Sampled rows, rich in hits. Any-hit rate of the full collection: about 9.3%.
NPC1 promoter act – activates the NPC1 promoter | Huh7 NPC1 promoter luciferase reporter, 24 h | Potency, µM (top dose mostly 9.22 µM), without a hit: at the highest dose activation, usual class: activators | hit rate 2.4% among 320,000 | AID 485313; note: % of control where 0% means no effect; nearly all actives have a fitted effect of over 60% in size
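Luciferase expression driven by the NPC1 promoter was measured in stably transfected Huh7 cells after a 24 h compound incubation, using a luciferase reagent and a luminescence read.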
FLuc modulator – counter-screen for miR-21 project: firefly luciferase inhibitors or activators; Potency, µM (highest dose often 57.5 µM), without a hit: at the top dose activity change, negative = inhibition, most hits filed as inhibitors; hit rate 6.9% among 360,000; purified FLuc, Km substrates, luminescence inhibition; P08659; AID 588342;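 note: plate controls were vehicle for no effect and reference inhibitor for full effect; nearly all actives have a fitted effect of over 55% in size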
Target sequence (P08659 whole entry, looked up): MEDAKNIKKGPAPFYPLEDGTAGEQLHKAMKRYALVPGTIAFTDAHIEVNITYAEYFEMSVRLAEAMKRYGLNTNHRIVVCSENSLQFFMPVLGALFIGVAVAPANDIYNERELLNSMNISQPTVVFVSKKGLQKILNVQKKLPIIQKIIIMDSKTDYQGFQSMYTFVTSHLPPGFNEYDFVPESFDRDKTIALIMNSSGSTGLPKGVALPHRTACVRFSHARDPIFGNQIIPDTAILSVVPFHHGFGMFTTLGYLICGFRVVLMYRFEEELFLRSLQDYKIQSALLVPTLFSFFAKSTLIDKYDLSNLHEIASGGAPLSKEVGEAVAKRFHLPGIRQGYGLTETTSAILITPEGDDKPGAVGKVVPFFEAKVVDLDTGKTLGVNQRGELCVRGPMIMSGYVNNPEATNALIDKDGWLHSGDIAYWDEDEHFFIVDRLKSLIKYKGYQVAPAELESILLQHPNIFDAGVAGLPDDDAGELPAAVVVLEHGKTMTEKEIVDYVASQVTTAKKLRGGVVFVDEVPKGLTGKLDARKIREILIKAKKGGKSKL
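Biochemical qHTS of compounds, final roughly 60 µM downward over six points, against 10 nM purified firefly luciferase using Km concentrations of substrates (10 uM D-luciferin, 10 uM ATP) in Tris acetate pH 7.5 buffer; luminescence output.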
SMN2 splice enh – increases expression of the SMN2 splice variant. hit rate 2.8% among 210,000. AID 1458. Potency, µM (series often up to 46.1 µM), inactives show at the highest dose activity change, positive = activation, usual class: activators. HEK293 SMN2-luciferase splicing reporter, luminescence, 30-36 h; note: % of control where 0% means no effect; nearly all actives have a fitted effect of over 55% in size
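HEK293 cells carry an SMN2 […]–luciferase reporter in which exon 7 inclusion puts luciferase in frame. Cells were plated 10-12 h before compound addition, then incubated 30-36 h at 37C. ONE-Glo luminescence was read; sodium butyrate at 4.5 mM final served as control.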
Rab9 promoter act – activators of Rab9 promoter. Huh7 Rab9 promoter-luciferase reporter, luminescence, 24 h. Potency, µM (highest dose often 9.22 µM), without a hit: top-dose activation, negative = inhibition, actives largely listed as activators. hit rate 2.8% among 320,000. AID 485297; note: % of control where 0% means no effect; nearly all actives have a fitted effect of over 60% in size
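Huh7 reporter line, Rab9 promoter upstream of luciferase. Compound exposure 24 h at 37 °C in reduced-serum medium with 10% FBS. Read-out: luminescence.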
ELG1 genotox – induces genotoxicity in HEK293T cells with luciferase-tagged ELG1; AID 504466; Potency, µM (doses to about 46 µM), inactives show top-dose activity change, positive = activation, usual class: activators; hit rate 1.3% among 330,000; HEK293T ELG1-luciferase reporter, luminescence, 16 h; note: % of control where 0% means no effect; nearly all actives have a fitted effect of over 60% in size
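Genotoxic stress is detected as increased luminescence from luciferase-tagged ELG1 in HEK293T cells, measured with ONE-Glo after a 16 hr treatment at 37 °C.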
ELG1 DNA repair – inhibitors of ELG1-dependent DNA repair in HEK293T cells. HEK293T ELG1-luciferase reporter, luminescence, 16 h; DNA damage induced by 5-fluorouridine. Potency, µM (top dose mostly 46.1 µM), inactives show at the top dose activity change, negative = inhibition, usual class: inhibitors. hit rate 2.3% among 330,000. AID 504467; note: % is set by controls: 0 for no effect and ±100 for the full control effect; nearly all actives have a fitted effect of over 55% in size
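DMSO vehicle served as the neutral condition. Each well held 2,000 cells given 5-fluorouridine plus compound; after 16 hr at 37 °C/5% CO2, ONE-Glo was added and luciferase measured 30 min later.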
* = called active by the depositor. Calls come from the whole dose curve; as a rule, active = well fitted curve in the direction sought with a large enough effect; inconclusive = small, poorly fitted or top-dose-only effect, or another doubt; inactive = no such curve, though single readings can be large; an effect the other way counts as inactive or inconclusive. Potency is the fitted concentration of half-maximal effect.

Screening COc1cccc(OC)c1C(=O)Nc1nc2c(s1)CCc1ccccc1-2 returned FLuc modulator -1% and SMN2 splice enh 11%.
For CC(=O)Nc1ccc(-c2nc3c(C)cccc3[nH]2)cc1 the results were NPC1 promoter act 2.5µM*, FLuc modulator 2.4µM*, SMN2 splice enh 3.5µM*, Rab9 promoter act 1.6µM*, ELG1 genotox 2.9µM* and ELG1 DNA repair inconclusive.
Screening COCCCN1CN=C(NS(=O)(=O)c2ccc(C)cc2)NC1 returned NPC1 promoter act 2%, FLuc modulator 1%, Rab9 promoter act 4%, ELG1 genotox -5% and ELG1 DNA repair -12%.
For CCC(=O)Nc1c(C(=O)Nc2ccc3c(c2)OCCO3)oc2ccccc12 the results were NPC1 promoter act inconclusive, FLuc modulator inconclusive, SMN2 splice enh 16µM*, Rab9 promoter act 2.8µM*, ELG1 genotox 10% and ELG1 DNA repair inconclusive.
`CC(C)Oc1cccc(C2NC(=O)c3ccccc3O2)c1` (stereo unspecified) gave NPC1 promoter act 5%, FLuc modulator 17µM*, Rab9 promoter act 3%, ELG1 genotox 4% and ELG1 DNA repair 5%.
For CC(=O)Nc1cccc(-c2nnc(-c3ccccc3)o2)c1 the results were NPC1 promoter act 3.5µM*, FLuc modulator 12µM*, SMN2 splice enh 13µM*, Rab9 promoter act 3.5µM*, ELG1 genotox 8.2µM* and ELG1 DNA repair inconclusive.
Screening COc1ccc2oc(-c3ccco3)cc(=O)c2c1 returned NPC1 promoter act 2.5µM*, FLuc modulator 12µM*, SMN2 splice enh 11µM*, Rab9 promoter act 0.79µM*, ELG1 genotox inconclusive and ELG1 DNA repair inconclusive.
COc1ccc(-c2cc(C(=O)NC3=NCCS3)c3ccccc3n2)cc1OC was read as NPC1 promoter act 13%, FLuc modulator 9.5µM*, SMN2 splice enh 5%, Rab9 promoter act inconclusive, ELG1 genotox -6% and ELG1 DNA repair 16µM*.
Screening Cc1cc(C)n(-c2ccc(C(=O)Nc3ccc4c(c3)OCCO4)cc2)n1 returned NPC1 promoter act inconclusive, FLuc modulator 8.5µM*, SMN2 splice enh 17%, Rab9 promoter act inconclusive, ELG1 genotox inconclusive and ELG1 DNA repair 0%.
`COc1ccc(CCNC(=O)C2CCN(C(=O)c3ccc(C(C)(C)C)cc3)CC2)cc1` gave NPC1 promoter act 13%, FLuc modulator -7%, Rab9 promoter act 20%, ELG1 genotox 1% and ELG1 DNA repair 15%.
COc1cc(C#Cc2c(-c3cncn3C)n(C)c3ccc(-c4ccc(OC)c(OC)c4)cc23)cc(OC)c1 was read as NPC1 promoter act 3%, FLuc modulator -16%, Rab9 promoter act -6%, ELG1 genotox -5% and ELG1 DNA repair 7.3µM*.
Screening Cc1ccc(NC(=O)CSc2ccc(-c3ccc(-n4cccn4)cc3)nn2)c(C)c1 returned NPC1 promoter act 15%, FLuc modulator -18%, Rab9 promoter act 1%, ELG1 genotox 4% and ELG1 DNA repair inconclusive.
Screening O=C(CSc1n[nH]c(-c2ccccc2)n1)N1CCOCC1 returned NPC1 promoter act 9%, FLuc modulator inconclusive, Rab9 promoter act 12%, ELG1 genotox 23% and ELG1 DNA repair inconclusive.
CC1CCN(c2c(NCC3CCC(C(=O)NCCCc4ccccc4)CC3)c(=O)c2=O)CC1 (stereo unspecified) was read as NPC1 promoter act -4%, FLuc modulator 0%, Rab9 promoter act -1%, ELG1 genotox 3% and ELG1 DNA repair 10µM*.
Screening O=C(Nc1ccccc1F)c1ccc2c(c1)CCN2S(=O)(=O)c1ccccc1 returned NPC1 promoter act 0%, FLuc modulator 0%, Rab9 promoter act -2%, ELG1 genotox 0% and ELG1 DNA repair -28%.
Cn1nnnc1SCC(=O)NCC(=O)c1ccccc1 was read as NPC1 promoter act -4%, FLuc modulator 0%, SMN2 splice enh -7%, Rab9 promoter act -11%, ELG1 genotox 0% and ELG1 DNA repair 22%.
`COc1cccc(NC(=O)Nc2ccc3snnc3c2)c1` gave FLuc modulator 17µM* and SMN2 splice enh 19%.
`CC1CCN(Cc2c(O)ccc3c(=O)c(-c4nc5ccccc5s4)c(N)oc23)CC1` gave NPC1 promoter act -4%, FLuc modulator 11µM*, SMN2 splice enh 20%, Rab9 promoter act -4%, ELG1 genotox -1% and ELG1 DNA repair 11%.
For COc1cc2ncnc(NCc3ccccc3F)c2cc1OC the results were NPC1 promoter act -2%, FLuc modulator 0%, Rab9 promoter act -4%, ELG1 genotox 2% and ELG1 DNA repair -16%.
Screening O=c1c2c(nc3cc(-c4ccc(F)cc4)[nH]n13)CCC2 returned NPC1 promoter act 2.5µM*, FLuc modulator 8.5µM*, SMN2 splice enh 7.1µM*, Rab9 promoter act 3.2µM*, ELG1 genotox 18µM* and ELG1 DNA repair inconclusive.
Screening CCOC(=O)N1CCN(C(=O)CSc2nnc(Cc3cccn3C)n2CCc2ccccc2)CC1 returned NPC1 promoter act 2%, FLuc modulator 2%, SMN2 splice enh 3%, Rab9 promoter act 3%, ELG1 genotox 2% and ELG1 DNA repair -1%.
Screening CCOC(=O)CN(C(=O)CNC(=O)c1cccs1)C(C(=O)NC1CCCC1)c1ccncc1 (stereo unspecified) returned NPC1 promoter act 1%, FLuc modulator 0%, SMN2 splice enh -8%, Rab9 promoter act 1%, ELG1 genotox -2% and ELG1 DNA repair -2%.
Screening CC(CCn1cccn1)NC(=O)c1cc(COc2ccc(F)cc2F)on1 (stereo unspecified) returned NPC1 promoter act -3%, FLuc modulator -4%, Rab9 promoter act -2%, ELG1 genotox 0% and ELG1 DNA repair -2%.
COCCNc1nc2c(c(=O)n(C)c(=O)n2C)n1Cc1cccc(C)c1 was read as NPC1 promoter act 0%, FLuc modulator -2%, SMN2 splice enh -52%, Rab9 promoter act -19%, ELG1 genotox -10% and ELG1 DNA repair 21µM*.
For COc1ccc(S(=O)(=O)Nc2ccccc2OC)cc1NC(=O)c1cc2ccccc2oc1=O the results were NPC1 promoter act 4µM*, FLuc modulator 12µM*, Rab9 promoter act 4µM*, ELG1 genotox inconclusive and ELG1 DNA repair inconclusive.
For COc1ccc(OCc2cc(C(=O)N3CCSCC3)no2)c(Cl)c1 the results were NPC1 promoter act 2.8µM*, FLuc modulator 11µM*, Rab9 promoter act 2.8µM*, ELG1 genotox inconclusive and ELG1 DNA repair inconclusive.

Compound activity (PubChem)
